Data on 17 compounds can be found in ChEMBL document CHEMBL2218924, “A broad activity screen in support of a chemogenomic map for kinase signalling research and drug discovery” (Biochem J, 2013).

The target of experiment [1] is T1, Serine/threonine-protein kinase 17A (Homo sapiens) (UniProt Q9UEE5).
T1 sequence (whole entry): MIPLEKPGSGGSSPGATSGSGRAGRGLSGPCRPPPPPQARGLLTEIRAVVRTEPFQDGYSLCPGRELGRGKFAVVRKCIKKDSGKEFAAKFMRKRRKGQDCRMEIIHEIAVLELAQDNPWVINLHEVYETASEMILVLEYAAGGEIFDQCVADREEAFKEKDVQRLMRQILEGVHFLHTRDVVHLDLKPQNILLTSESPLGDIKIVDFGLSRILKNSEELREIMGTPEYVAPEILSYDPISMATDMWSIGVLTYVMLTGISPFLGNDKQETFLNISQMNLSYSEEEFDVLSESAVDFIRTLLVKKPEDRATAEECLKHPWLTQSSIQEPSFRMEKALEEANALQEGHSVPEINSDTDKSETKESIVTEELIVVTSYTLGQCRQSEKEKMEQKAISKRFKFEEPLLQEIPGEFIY
To be noted: at 1 µM.

The target in experiment [2] is T1, Serine/threonine-protein kinase 17A (Homo sapiens). To be noted: at 10 µM.
Experiment [3] concerns the target T2, Dual specificity tyrosine-phosphorylation-regulated kinase 2 (Homo sapiens) (UniProt Q92630).
T2 sequence (whole entry): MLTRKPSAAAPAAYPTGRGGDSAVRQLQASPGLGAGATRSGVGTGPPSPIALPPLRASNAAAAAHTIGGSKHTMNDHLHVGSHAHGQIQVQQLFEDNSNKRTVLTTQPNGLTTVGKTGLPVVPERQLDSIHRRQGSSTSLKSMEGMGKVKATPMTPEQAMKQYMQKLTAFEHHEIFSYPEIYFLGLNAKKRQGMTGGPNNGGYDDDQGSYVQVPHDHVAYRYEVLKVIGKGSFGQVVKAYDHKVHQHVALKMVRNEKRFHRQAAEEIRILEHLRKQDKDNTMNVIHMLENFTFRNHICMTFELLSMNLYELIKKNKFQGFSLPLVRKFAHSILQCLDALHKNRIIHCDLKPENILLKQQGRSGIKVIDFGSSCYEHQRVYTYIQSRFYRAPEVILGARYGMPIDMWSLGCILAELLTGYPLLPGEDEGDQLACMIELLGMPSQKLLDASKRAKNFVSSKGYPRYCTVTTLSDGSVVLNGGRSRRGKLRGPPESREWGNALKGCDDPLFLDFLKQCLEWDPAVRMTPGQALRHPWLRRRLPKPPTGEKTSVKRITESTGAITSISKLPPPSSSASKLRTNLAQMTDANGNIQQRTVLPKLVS
To be noted: at 1 µM.

The target in experiment [4] is T2, Dual specificity tyrosine-phosphorylation-regulated kinase 2 (Homo sapiens). To be noted: at 10 µM.
Experiment [5] addresses T3, Ephrin type-A receptor 1 (Homo sapiens) (UniProt P21709).
T3 sequence (whole entry): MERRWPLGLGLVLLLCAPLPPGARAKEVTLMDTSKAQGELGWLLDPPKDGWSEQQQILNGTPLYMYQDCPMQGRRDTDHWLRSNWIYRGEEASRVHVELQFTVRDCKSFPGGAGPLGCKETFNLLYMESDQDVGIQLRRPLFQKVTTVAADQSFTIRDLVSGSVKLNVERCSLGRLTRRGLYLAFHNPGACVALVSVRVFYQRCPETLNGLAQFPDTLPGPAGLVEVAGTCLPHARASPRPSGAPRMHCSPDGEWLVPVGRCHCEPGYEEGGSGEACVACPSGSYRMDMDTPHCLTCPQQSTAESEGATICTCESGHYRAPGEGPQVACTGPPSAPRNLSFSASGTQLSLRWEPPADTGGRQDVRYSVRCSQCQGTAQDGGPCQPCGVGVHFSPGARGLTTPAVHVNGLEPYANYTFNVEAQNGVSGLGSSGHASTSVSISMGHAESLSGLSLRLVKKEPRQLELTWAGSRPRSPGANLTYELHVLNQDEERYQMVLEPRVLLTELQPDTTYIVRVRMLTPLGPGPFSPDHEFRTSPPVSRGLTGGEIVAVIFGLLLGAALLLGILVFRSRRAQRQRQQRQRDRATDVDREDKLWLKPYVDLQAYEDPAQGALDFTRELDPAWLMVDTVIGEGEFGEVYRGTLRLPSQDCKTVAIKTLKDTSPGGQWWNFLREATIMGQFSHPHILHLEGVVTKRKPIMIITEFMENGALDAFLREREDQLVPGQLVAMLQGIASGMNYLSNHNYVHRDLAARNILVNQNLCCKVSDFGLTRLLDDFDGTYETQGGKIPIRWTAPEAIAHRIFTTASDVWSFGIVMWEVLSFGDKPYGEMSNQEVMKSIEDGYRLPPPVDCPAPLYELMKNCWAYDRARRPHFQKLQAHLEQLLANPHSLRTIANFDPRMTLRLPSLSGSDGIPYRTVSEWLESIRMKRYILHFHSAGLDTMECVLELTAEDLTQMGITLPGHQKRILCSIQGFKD
The settings on record: at 1 µM.

The target in experiment [6] is T3, Ephrin type-A receptor 1 (Homo sapiens). To be noted: at 10 µM.
For experiment [7], the target named is Ephrin type-A receptor 2 (Homo sapiens) (UniProt P29317). To be noted: at 1 µM.
Sequence of Ephrin type-A receptor 2 (Homo sapiens) (P29317 whole entry): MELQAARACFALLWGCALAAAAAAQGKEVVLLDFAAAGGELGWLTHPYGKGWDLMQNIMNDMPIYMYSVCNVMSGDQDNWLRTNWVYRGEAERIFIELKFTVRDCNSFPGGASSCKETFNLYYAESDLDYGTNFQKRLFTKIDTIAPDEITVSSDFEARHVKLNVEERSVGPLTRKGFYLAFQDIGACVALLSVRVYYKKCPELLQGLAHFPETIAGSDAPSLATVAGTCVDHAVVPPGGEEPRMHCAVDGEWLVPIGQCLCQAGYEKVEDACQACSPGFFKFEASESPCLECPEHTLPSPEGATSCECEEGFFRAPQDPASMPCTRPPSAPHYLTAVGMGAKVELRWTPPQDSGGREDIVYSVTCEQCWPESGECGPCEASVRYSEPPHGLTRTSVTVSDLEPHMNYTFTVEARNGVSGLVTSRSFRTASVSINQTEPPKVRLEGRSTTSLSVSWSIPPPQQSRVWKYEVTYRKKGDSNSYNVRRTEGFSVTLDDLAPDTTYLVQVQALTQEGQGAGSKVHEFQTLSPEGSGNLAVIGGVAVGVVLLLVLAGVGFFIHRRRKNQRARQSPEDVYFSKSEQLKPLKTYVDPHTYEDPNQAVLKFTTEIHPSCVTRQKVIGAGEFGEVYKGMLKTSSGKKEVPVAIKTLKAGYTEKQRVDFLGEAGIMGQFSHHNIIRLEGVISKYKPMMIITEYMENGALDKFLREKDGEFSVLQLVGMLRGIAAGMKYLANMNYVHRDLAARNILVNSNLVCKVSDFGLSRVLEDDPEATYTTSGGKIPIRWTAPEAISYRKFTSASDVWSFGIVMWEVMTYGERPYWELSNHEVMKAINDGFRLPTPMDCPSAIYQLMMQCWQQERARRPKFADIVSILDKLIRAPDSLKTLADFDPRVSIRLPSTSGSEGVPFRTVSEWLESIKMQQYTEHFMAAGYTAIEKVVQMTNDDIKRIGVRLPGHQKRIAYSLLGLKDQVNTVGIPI
For experiment [8] the target is unchanged. The settings on record: at 10 µM.
Experiment [9] has as its target T4, Ephrin type-A receptor 3 (Homo sapiens) (UniProt P29320).
T4 sequence (whole entry): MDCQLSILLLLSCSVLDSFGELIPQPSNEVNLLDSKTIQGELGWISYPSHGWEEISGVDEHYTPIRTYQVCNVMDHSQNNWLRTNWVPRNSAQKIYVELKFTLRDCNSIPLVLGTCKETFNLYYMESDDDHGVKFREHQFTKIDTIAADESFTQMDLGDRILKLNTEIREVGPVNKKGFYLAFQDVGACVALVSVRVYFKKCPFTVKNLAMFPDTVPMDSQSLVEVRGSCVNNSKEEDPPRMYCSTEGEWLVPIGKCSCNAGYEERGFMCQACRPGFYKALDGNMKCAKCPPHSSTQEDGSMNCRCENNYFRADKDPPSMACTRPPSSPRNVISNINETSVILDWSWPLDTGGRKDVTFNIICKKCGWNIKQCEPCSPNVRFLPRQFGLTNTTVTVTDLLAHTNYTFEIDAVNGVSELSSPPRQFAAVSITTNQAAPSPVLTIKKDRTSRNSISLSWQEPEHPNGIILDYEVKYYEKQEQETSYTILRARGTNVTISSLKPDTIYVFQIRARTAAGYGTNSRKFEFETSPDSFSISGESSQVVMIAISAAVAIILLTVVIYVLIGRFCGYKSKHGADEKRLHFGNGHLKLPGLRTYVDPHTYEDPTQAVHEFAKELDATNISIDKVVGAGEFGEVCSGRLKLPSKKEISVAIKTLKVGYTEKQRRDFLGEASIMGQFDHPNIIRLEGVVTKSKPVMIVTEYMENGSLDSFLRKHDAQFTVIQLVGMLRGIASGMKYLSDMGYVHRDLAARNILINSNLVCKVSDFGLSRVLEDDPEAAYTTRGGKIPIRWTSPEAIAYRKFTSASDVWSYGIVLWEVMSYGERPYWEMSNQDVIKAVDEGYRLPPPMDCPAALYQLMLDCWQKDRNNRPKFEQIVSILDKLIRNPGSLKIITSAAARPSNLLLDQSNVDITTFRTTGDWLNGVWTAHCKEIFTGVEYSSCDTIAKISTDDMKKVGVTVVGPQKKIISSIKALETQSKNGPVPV
To be noted: at 1 µM.

For experiment [10], the target named is Epidermal growth factor receptor (Homo sapiens) (UniProt P00533). To be noted: at 10 µM.
Sequence of Epidermal growth factor receptor (Homo sapiens) (P00533 whole entry): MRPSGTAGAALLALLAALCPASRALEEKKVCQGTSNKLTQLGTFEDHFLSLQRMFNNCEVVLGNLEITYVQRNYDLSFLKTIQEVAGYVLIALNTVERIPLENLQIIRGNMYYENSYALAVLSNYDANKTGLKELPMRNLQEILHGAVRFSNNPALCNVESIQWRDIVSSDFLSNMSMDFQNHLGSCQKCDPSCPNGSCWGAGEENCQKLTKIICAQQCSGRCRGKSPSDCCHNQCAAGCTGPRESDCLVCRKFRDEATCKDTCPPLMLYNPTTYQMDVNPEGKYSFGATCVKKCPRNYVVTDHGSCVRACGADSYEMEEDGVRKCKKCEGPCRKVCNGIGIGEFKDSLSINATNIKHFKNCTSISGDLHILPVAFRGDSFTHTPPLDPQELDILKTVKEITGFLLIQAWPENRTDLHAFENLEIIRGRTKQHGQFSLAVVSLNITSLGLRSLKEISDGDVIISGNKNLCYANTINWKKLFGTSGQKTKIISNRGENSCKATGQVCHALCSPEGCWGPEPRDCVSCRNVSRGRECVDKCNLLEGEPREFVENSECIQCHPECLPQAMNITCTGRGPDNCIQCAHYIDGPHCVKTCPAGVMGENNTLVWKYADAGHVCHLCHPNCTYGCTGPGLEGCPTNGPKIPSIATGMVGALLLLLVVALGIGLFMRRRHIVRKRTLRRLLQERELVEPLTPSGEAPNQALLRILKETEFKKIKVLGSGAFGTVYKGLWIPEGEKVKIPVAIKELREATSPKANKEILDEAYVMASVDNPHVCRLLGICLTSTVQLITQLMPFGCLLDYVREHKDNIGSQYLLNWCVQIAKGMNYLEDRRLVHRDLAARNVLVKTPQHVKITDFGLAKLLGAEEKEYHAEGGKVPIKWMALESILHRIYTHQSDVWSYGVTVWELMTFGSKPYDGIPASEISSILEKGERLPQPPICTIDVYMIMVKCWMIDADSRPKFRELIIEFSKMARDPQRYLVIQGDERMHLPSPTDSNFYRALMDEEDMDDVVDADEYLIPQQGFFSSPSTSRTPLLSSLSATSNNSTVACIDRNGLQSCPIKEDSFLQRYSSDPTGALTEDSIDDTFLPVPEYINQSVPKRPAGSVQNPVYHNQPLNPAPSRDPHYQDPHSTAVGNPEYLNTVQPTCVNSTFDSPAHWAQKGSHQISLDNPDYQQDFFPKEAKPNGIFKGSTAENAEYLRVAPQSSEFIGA

Molecules are shown by their SMILES.

In the case of `O=C1c2ccccc2-c2nc3nnnn3nc21`, the residual activity (as a rule, the signal under treatment as a percentage of the control signal) in experiment [1] came out at 108%; in experiment [2] it was 114%; in experiment [3] it was 101%; in experiment [4] it was 100%; in experiment [5], 100%; in experiment [6], 123%. The residual activity in [7] came out at 107%; in experiment [8], 116%.

Turning to `COC(=O)[C@@]1(O)C[C@H]2O[C@]1(C)n1c3ccccc3c3c4c(c5c6ccccc6n2c5c31)C(=O)NC4`, the residual activity is 0% in [1]; 1% in [2]; 2% in [3]; -4% in experiment [4]; 3% in experiment [5]; 0% in experiment [6]. The values for the residual activity in [7], in [8] and in [9] were 44%, 8% and 42%, respectively.

On to `COc1cc(OC)c(/C=C2\C(=O)Nc3ccccc32)c(OC)c1`, for which the residual activity came to 102% in experiment [3]; 93% in experiment [4]; 89% in experiment [5]; 82% in experiment [6]; 88% in experiment [7]; 93% in [8]. Also, the residual activity in experiment [9] amounted to 97%.

As for `CC(C)(C)c1cc(C=C(C#N)C#N)cc(Br)c1O`, the residual activity stood at 147% in [1]; 100% in [2]; 107% in [3]; 101% in experiment [4]; 115% in [5]; 130% in experiment [6]. Also, the residual activity was found to be 107% in [7], 104% in experiment [8] and 122% in [9].

In the case of `COc1ccc2c(c[n+](C)c3c4cc5c(cc4ccc23)OCO5)c1OC`, the residual activity in [2] was 77%; in experiment [4], 96%; in experiment [5], 94%; in [8], 100%.

Take `N/C(=N\[N+](=O)[O-])N/N=C\c1ccc(-c2cccc([N+](=O)[O-])c2)o1`: the residual activity in experiment [1] came to 76%; in experiment [2], 87%; in experiment [3] it was 90%; in [4], 95%; in experiment [6], 97%; in experiment [9] it was 97%.

`CCc1nc(-c2ccc(OC)cc2)[nH]c1-c1ccncc1`: the values for the residual activity in [4], in experiment [7] and in experiment [8] were 34%, 105% and 105%, respectively.

`O=C1NC(=O)c2c1c1c3ccccc3n3c1c1c2c2ccccc2n1C1CCC3O1`: the residual activity in experiment [1] came to 16%; in [2], 8%; in experiment [3], 91%; in experiment [4], 58%; in experiment [7], 94%; in experiment [8], 98%.

For the compound `O=[N+]([O-])/C=C/c1ccc2c(c1)OCO2`, the residual activity worked out at 119% in [1]; 63% in experiment [2]; 101% in experiment [3]; 106% in experiment [4]; 95% in experiment [5]; 102% in experiment [6]. Moreover, the residual activity in experiment [7] amounted to 106%; in [8], 115%; in experiment [9], 115%.

In the case of `CCn1cnc2c(Nc3cccc(Cl)c3)nc(N[C@@H]3CCCC[C@@H]3N)nc21`, the residual activity in experiment [1] was 90%; in [2], 83%; in [4], 85%; in [10], 95%; in experiment [5], 15%; in [6], 3%. Besides, the residual activity in [7] came out at 66%; in [8], 24%; in experiment [9] it was 61%.

As for `COc1ccc2c(c1)/C(=C/c1cnc[nH]1)C(=O)N2`, the figures for the residual activity in [3], in experiment [4] and in experiment [10] were 77%, 16% and 97%, respectively.

Regarding `C[S+]([O-])c1ccc(-c2nc(-c3ccc(F)cc3)c(-c3ccncc3)[nH]2)cc1` (configuration not stated), the residual activity in [1] stood at 123%; in [2] it was 103%; in experiment [3], 115%; in experiment [4] it was 98%; in experiment [5], 90%; in experiment [6], 26%. The residual activity in [7] turned out to be 95%; in experiment [8] it was 62%; in experiment [9], 105%.

As for `O=c1[nH]c2ccccc2n1C1CCN(Cc2ccc(-c3nc4cc5[nH]cnc5cc4nc3-c3ccccc3)cc2)CC1`, the residual activity is 126% in experiment [1]; 112% in experiment [2]; 111% in experiment [3]; 98% in experiment [4]; 102% in experiment [5]; 90% in [6]. The residual activity in [7] amounted to 103%; in experiment [8], 95%; in experiment [9] it was 112%.

For `COc1cc2ncnc(Nc3ccc(OCc4ccccc4)cc3)c2cc1OC`, the residual activity was 116% in experiment [1]; 95% in experiment [2]; 102% in [3]; 94% in experiment [4]; 94% in experiment [5]; 104% in [6]. Further, the residual activity in experiment [7] is 125%; in [8], 108%; in experiment [9], 115%.

Consider `c1cc(-c2cnn3cc(-c4ccc(OCCN5CCCCC5)cc4)cnc23)ccn1`, for which the residual activity in experiment [1] turned out to be 19%; in [2], 7%; in experiment [3], 52%; in [4], 7%; in [5] it was 17%; in experiment [6], 1%. The residual activity in experiment [7] was found to be 59%; in [8] it was 8%; in experiment [9], 58%.

In the case of `O=C1Nc2ccc3ncsc3c2/C1=C/c1c[nH]cn1`, the residual activity in experiment [1] is 1%; in experiment [2], 1%; in [3] it was 1%; in experiment [4] it was -5%; in experiment [5], 58%; in experiment [6], 24%. Further, the residual activity in experiment [7] turned out to be 77%; in experiment [8], 31%; in experiment [9] it was 82%.

On to `CC(C)[C@H](CO)Nc1nc(Nc2cccc(Cl)c2)c2ncn(C(C)C)c2n1`, for which the residual activity in experiment [1] worked out at 116%; in [2] it was 92%; in experiment [3], 99%; in experiment [4], 86%; in experiment [5] it was 69%; in [6], 14%. Moreover, the results for the residual activity in experiment [7], in [8] and in experiment [9] were 69%, 27% and 86%, respectively.
